Reference: PubChem BioAssay
“And” between values parts separate entries of the source, which are not always exact repeats. Equal values may be shown once. For some of these results: Measured potencies and affinities stand elsewhere. The source made the active and inactive calls.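 How the source made its calls, unless noted: active means normalized viability below 100% at a tested concentration; inactive means the rest.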

Columns and labels:
[1] = liver-stage malaria parasite growth inhibition, primary screen, cell-based, HepG2, luciferase luminescence, HepG2 viability (AID 624349);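 further: 100% = mean of DMSO negative control wells on the same plate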; conditions: P. berghei liver stage in HepG2, luciferase luminescence, concentration not given here; parasite load remaining: stronger effect = lower value; viability: measured here: HepG2 viability without parasites
[2] = Cy5 fluorescence interference with SSB-bound oligo, artefact control for HCV NS3 helicase inhibitor project, biochemical, NIH Clinical Collection, E. coli SSB (AID 743268; call rule not given here)
[3] = test system: Hepatitis C virus NS3 helicase; assay: HCV NS3 helicase inhibitors, primary screen, biochemical, fluorescence polarization, NIH Clinical Collection (AID 743270; call rule not given here); conditions: NS3 helicase binding to Cy5-dT15 DNA, stronger effect = higher value, concentration not given here
[4] = target: Single-stranded DNA-binding protein (Escherichia coli (strain K12)) (UniProt P0AGE0); assay: E. coli SSB displacement from DNA, counter-screen for HCV NS3 helicase inhibitor project, biochemical, fluorescence polarization, NIH Clinical Collection (AID 743271; in the data active means inhibition above about 28%); conditions: stronger effect = higher value, concentration not given here
[5] = fluorescence interference in NS3h assay format, artefact control for HCV NS3 helicase inhibitor project, biochemical, NIH Clinical Collection (AID 743272; call rule not given here;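 further: HCV NS3 helicase with a Cy5 labelled single stranded DNA probe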); conditions: fluorescence interference counterscreen, stronger effect = lower value
[6] = modulation of C. elegans fzo-1 (AID 1259413; call rule not given here;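 further: fzo-1 mutant C. elegans worms in liquid wells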); conditions: C. elegans fzo-1 modulator screen, mean read-out; stronger effect = higher value
[7] = ovarian cancer cell viability with rucaparib, profiling panel, oncology-focused library, rucaparib conditional (AID 1508598); conditions: patient-derived ovarian cancer cells, CellTiter-Glo viability, 144 h, stronger effect = lower value
[8] = viability rescue of complex I mutant cybrids, primary screen, cell-based, galactose medium, ATP luminescence (AID 1645843;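 active means z-score of at least 1.8 in each of two replicates, scored against plate mean and spread of sample wells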;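 further: positive z means more ATP and so rescue of galactose-driven cybrid death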); conditions: complex I mutant cybrid cells, 72 h, stronger effect = higher value
[9] = test system: F380Y/beta1; assay: modulators of BK channel variants, profiling panel, selectivity assay, cell-based, U2OS BacMam, thallium flux, beta subunits (AID 1259406;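 active means thallium flux through the channel raised or lowered by more than 3 SD from vehicle-only wells, actives on both sides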;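 further: initial slope of Thallos dye fluorescence rise after thallium is added; log ratio against the mean of 0.3% DMSO vehicle wells on the same plate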); conditions: at 30 µM
[10] = test system: F380Y/beta4; assay: as above; conditions: at 30 µM
[11] = test system: R275C/beta4; assay: as above; conditions: at 30 µM
[12] = test system: R275C/Slo1WT/beta2; assay: as above; conditions: at 30 µM
[13] = polyglutamine-triggered caspase-3 activation inhibitors, cell-based (AID 1583); conditions: polyglutamine-induced caspase-3 activation, cell assay; stronger effect = higher value;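 tested at 10 µM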
[14] = suppressors of polyQ aggregation in yeast, 75Q-TubU reporter (AID 1593); conditions: Yeast 75Q polyglutamine aggregation reporter
[15] = rescue of polyQ-huntingtin neuronal dysfunction in worms, whole organism, C. elegans mechanosensory neurons, N-terminal huntingtin (AID 1599); conditions: touch response, stronger effect = higher value
[16] = inhibitors of mitochondrial cytochrome c release, biochemical, purified mitochondria (AID 1603); conditions: stronger effect = lower value;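 further: mouse liver mitochondria challenged with calcium chloride; signal normalized to the plate average as 100%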
[17] = inhibitors of polyQ protein aggregation (AID 1604); conditions: polyglutamine-induced protein aggregation inhibition assay; stronger effect = higher value; tested at 2.5 µM
[18] = enhancers of glutamate uptake in motor neurons, MN-1 cell line (AID 1612); conditions: MN-1 motor neuron cells, stronger effect = higher value;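 further: tested at 1 µM final; 0% = mean of DMSO vehicle wells on each plate; positive means more glutamate uptake than control and negative means less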
[19] = suppressors of polyglutamine aggregation in yeast, 75Q-TubH (AID 1616); conditions: S. cerevisiae 75Q-TubH polyglutamine aggregation suppression; stronger effect = higher value
[20] = hESC survival regulators, cell-based (AID 493140; call rule not given here;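 further: cells exposed to compounds for four days before counting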); conditions: human embryonic stem cell survival screen; stronger effect = higher value

SMILES: CN(CCOc1ccc(CC2SC(=O)NC2=O)cc1)c1ccccn1 (centres undefined)
- viability [1]: 80.3% and 91.8% and 74.9%
- fluorescence ratio [2]: 1.05 (inactive) and 0.99 (inactive)
- inhibition [3]: -1.19% (inactive)
- inhibition [4]: 4.52% (inactive) and -0.87% (inactive)
- fluorescence ratio [5]: 1.01 (inactive) and 0.96 (inactive)
- mean signal [6]: 290 (inactive)
- viability ([7]; at 0.000305 µM, OCI-C5x cells, with rucaparib 10 µM, 100% = cells with rucaparib alone): 112% (inactive)
- viability ([7]; at 0.000305 µM, OCI-C5x cells, without rucaparib): 124% (inactive)
- viability ([7]; at 0.000305 µM, OCI-P5x cells, with rucaparib 20 µM, 100% = cells with rucaparib alone): 91.6% (active)
- viability ([7]; at 0.000305 µM, OCI-P5x cells, without rucaparib): 99.1% (active)
- viability ([7]; at 0.00122 µM, OCI-C5x cells, with rucaparib 10 µM, 100% = cells with rucaparib alone): 116% (inactive)
- viability ([7]; at 0.00122 µM, OCI-C5x cells, without rucaparib): 133% (inactive)
- viability ([7]; at 0.00122 µM, OCI-P5x cells, with rucaparib 20 µM, 100% = cells with rucaparib alone): 104% (inactive)
- viability ([7]; at 0.00122 µM, OCI-P5x cells, without rucaparib): 108% (inactive)
- viability ([7]; at 0.00488 µM, OCI-C5x cells, with rucaparib 10 µM, 100% = cells with rucaparib alone): 123% (inactive)
- viability ([7]; at 0.00488 µM, OCI-C5x cells, without rucaparib): 129% (inactive)
- viability ([7]; at 0.00488 µM, OCI-P5x cells, with rucaparib 20 µM, 100% = cells with rucaparib alone): 96.3% (active)
- viability ([7]; at 0.00488 µM, OCI-P5x cells, without rucaparib): 106% (inactive)
- viability ([7]; at 0.0195 µM, OCI-C5x cells, with rucaparib 10 µM, 100% = cells with rucaparib alone): 114% (inactive)
- viability ([7]; at 0.0195 µM, OCI-C5x cells, without rucaparib): 137% (inactive)
- viability ([7]; at 0.0195 µM, OCI-P5x cells, with rucaparib 20 µM, 100% = cells with rucaparib alone): 108% (inactive)
- viability ([7]; at 0.0195 µM, OCI-P5x cells, without rucaparib): 116% (inactive)
- viability ([7]; at 0.0781 µM, OCI-C5x cells, with rucaparib 10 µM, 100% = cells with rucaparib alone): 106% (inactive)
- viability ([7]; at 0.0781 µM, OCI-C5x cells, without rucaparib): 128% (inactive)
- viability ([7]; at 0.0781 µM, OCI-P5x cells, with rucaparib 20 µM, 100% = cells with rucaparib alone): 103% (inactive)
- viability ([7]; at 0.0781 µM, OCI-P5x cells, without rucaparib): 113% (inactive)
- viability ([7]; at 0.313 µM, OCI-C5x cells, with rucaparib 10 µM, 100% = cells with rucaparib alone): 110% (inactive)
- viability ([7]; at 0.313 µM, OCI-C5x cells, without rucaparib): 148% (inactive)
- viability ([7]; at 0.313 µM, OCI-P5x cells, with rucaparib 20 µM, 100% = cells with rucaparib alone): 106% (inactive)
- viability ([7]; at 0.313 µM, OCI-P5x cells, without rucaparib): 119% (inactive)
- viability ([7]; at 1.25 µM, OCI-C5x cells, with rucaparib 10 µM, 100% = cells with rucaparib alone): 107% (inactive)
- viability ([7]; at 1.25 µM, OCI-C5x cells, without rucaparib): 131% (inactive)
- viability ([7]; at 1.25 µM, OCI-P5x cells, with rucaparib 20 µM, 100% = cells with rucaparib alone): 101% (inactive)
- viability ([7]; at 1.25 µM, OCI-P5x cells, without rucaparib): 115% (inactive)
- viability ([7]; at 5 µM, OCI-C5x cells, with rucaparib 10 µM, 100% = cells with rucaparib alone): 106% (inactive)
- viability ([7]; at 5 µM, OCI-C5x cells, without rucaparib): 133% (inactive)
- viability ([7]; at 5 µM, OCI-P5x cells, with rucaparib 20 µM, 100% = cells with rucaparib alone): 103% (inactive)
- viability ([7]; at 5 µM, OCI-P5x cells, without rucaparib): 116% (inactive)
- z-score [8]: 0.19 (inactive) and 0.27 (inactive)
- log fold change Tl+ flux [9]: 0.17 (active) and 0.199 (active)
- log fold change Tl+ flux [10]: -0.0318 (inactive) and 0.0667 (inactive)
- log fold change Tl+ flux [11]: 0.0706 (inactive) and 0.0705 (inactive)
- log fold change Tl+ flux [12]: -0.0105 (inactive) and 0.0261 (inactive)

SMILES: CN(C)CCC=C1c2ccccc2CCc2ccccc21
- inhibition [13]: 5.08%
- score [14]: 0.94
- rescue above control [15]: 17.6
- cytochrome c release ratio [16]: 1.57
- inhibition of aggregation [17]: 70.5%
- glutamate uptake change [18]: -1.53%
- aggregation suppression score [19]: 0.931
- survival [20]: 7.08 (inactive)
- fluorescence ratio [2]: 0.94 (inactive)
- inhibition [3]: -7.73% (inactive)
- inhibition [4]: -2% (inactive)
- fluorescence ratio [5]: 0.92 (inactive)
- mean signal [6]: 243 (inactive)
- z-score [8]: -0.73 (inactive) and -1.31 (inactive)
- log fold change Tl+ flux [9]: 0.103 (inactive)
- log fold change Tl+ flux [10]: 0.189 (active)
- log fold change Tl+ flux [11]: 0.135 (active)
- log fold change Tl+ flux [12]: 0.00351 (inactive)

SMILES: C=C(CC)C(=O)c1ccc(OCC(=O)O)c(Cl)c1Cl
- inhibition [13]: 6.66%
- score [14]: 0.22
- rescue above control [15]: 6.67
- cytochrome c release ratio [16]: 0.63
- inhibition of aggregation [17]: 30.1%
- glutamate uptake change [18]: 5.34%
- aggregation suppression score [19]: 0.145
- survival [20]: 25.6 (inactive)
- fluorescence ratio [2]: 2.96 (active)
- inhibition [3]: -4.09% (inactive)
- inhibition [4]: 2.57% (inactive)
- fluorescence ratio [5]: 0.9 (inactive)
- mean signal [6]: 255 (inactive)
- z-score [8]: -0.85 (inactive) and -0.03 (inactive)
- log fold change Tl+ flux [9]: 0.1 (inactive)
- log fold change Tl+ flux [10]: 0.0312 (inactive)
- log fold change Tl+ flux [11]: -0.0645 (inactive)
- log fold change Tl+ flux [12]: 0.0108 (inactive)
